Measured values reported in PubChem BioAssay (NCATS).
Records with an inconclusive call do not appear. The source made the active and inactive calls. Calls come from the whole dose curve; as a rule, active = well fitted inhibition curve with a large enough effect; inconclusive = small, poorly fitted or top-dose-only effect; inactive = flat fitted curve, though single readings scatter.

Columns and labels:
Test in all cases: qHTS profiling for inhibitors of Plasmodium falciparum proliferation (AID 504749); note: nearly all actives have a fitted effect of over 60% in size
Conditions in all cases: P. falciparum in erythrocytes, SYBR Green DNA, 72 h; series mostly up to 12.8 µM
CP265 = test system: CP265
Outline: (§1)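 Three-day growth assay of blood-stage parasites in erythrocytes (0.3% parasitemia, 2.5% hematocrit) at 37 C, 5% CO2, quantified by SYBR Green DNA staining after overnight detergent lysis.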

CP266 = test system: CP266
Outline: as §1

CP268 = test system: CP268
Outline: as §1

CP269 = test system: CP269
Outline: as §1

CP286 = test system: CP286
Outline: as §1

CP291 = test system: CP291
Outline: as §1

CP297 = test system: CP297
Outline: as §1

CP305 = test system: CP305
Outline: as §1

CP315 = test system: CP315
Outline: as §1

CP325 = test system: CP325
Outline: as §1

CP329 = test system: CP329
Outline: as §1

CP335 = test system: CP335
Outline: as §1

DFO2036 = test system: DFO2036
Outline: as §1

DIV17 = test system: DIV17
Outline: as §1

DIV30 = test system: DIV30
Outline: as §1

Dd2 = test system: Dd2
Outline: as §1

ECU = test system: ECU
Outline: as §1

FAB9 = test system: FAB9
Outline: as §1

GB4 = test system: GB4
Outline: as §1

HB3 = test system: HB3
Outline: as §1

ICS = test system: ICS
Outline: as §1

JCK = test system: JCK
Outline: as §1

N140 = test system: N140
Outline: as §1

P93_24 = test system: P93_24
Outline: as §1

P94_40 = test system: P94_40
Outline: as §1

PAD = test system: PAD
Outline: as §1

PC15 = test system: PC15
Outline: as §1

PC26 = test system: PC26
Outline: as §1

PC49 = test system: PC49
Outline: as §1

SC27B = test system: SC27B
Outline: as §1

TAB109 = test system: TAB109
Outline: as §1

TAB113 = test system: TAB113
Outline: as §1

TAB165 = test system: TAB165
Outline: as §1

W2 = test system: W2
Outline: as §1

Measured: Potency

Nc1nc(NC2CC2)c2ncn([C@H]3C=C[C@@H](CO)C3)c2n1
inactive: all assays above
